# The source made the active and inactive calls. How the calls were made is not given here.
# Assay: PubChem AID 434992
# Settings: HT29 viability, CellTiter-Glo ATP luminescence; series mostly up to 40 µM
structure (smiles),measurement,value
FC(F)(F)c1ccc2c(c1)Nc1ccccc1S2,outcome,inactive

# From PubChem BioAssay AID434992 (The Scripps Research Institute Molecular Screening Center, 2010)
